Among the data in ChEMBL document CHEMBL3988442, “University of Dundee, Small-Polar-MMV Screening Library” (2021) are Percent Effect values, retold here.

Molecules are shown by their SMILES. For some of these results: Potency and affinity values are given separately.

Design in all cases: scale not given: direction of the effect not stated beside the values
Assay [1] concerns the target Protein translocase subunit SecA (Escherichia coli (strain K12)) (UniProt P10408). Put plainly: Assay to Identify E. coli SecA ATPase Inhibitors. As to conditions: 30 µM. The format is functional.
Assay [2] deals with T1, Ubiquitin-activating enzyme e1, putative (Leishmania donovani (strain BPK282A1)) (UniProt E9BSI1).
T1 sequence (whole entry): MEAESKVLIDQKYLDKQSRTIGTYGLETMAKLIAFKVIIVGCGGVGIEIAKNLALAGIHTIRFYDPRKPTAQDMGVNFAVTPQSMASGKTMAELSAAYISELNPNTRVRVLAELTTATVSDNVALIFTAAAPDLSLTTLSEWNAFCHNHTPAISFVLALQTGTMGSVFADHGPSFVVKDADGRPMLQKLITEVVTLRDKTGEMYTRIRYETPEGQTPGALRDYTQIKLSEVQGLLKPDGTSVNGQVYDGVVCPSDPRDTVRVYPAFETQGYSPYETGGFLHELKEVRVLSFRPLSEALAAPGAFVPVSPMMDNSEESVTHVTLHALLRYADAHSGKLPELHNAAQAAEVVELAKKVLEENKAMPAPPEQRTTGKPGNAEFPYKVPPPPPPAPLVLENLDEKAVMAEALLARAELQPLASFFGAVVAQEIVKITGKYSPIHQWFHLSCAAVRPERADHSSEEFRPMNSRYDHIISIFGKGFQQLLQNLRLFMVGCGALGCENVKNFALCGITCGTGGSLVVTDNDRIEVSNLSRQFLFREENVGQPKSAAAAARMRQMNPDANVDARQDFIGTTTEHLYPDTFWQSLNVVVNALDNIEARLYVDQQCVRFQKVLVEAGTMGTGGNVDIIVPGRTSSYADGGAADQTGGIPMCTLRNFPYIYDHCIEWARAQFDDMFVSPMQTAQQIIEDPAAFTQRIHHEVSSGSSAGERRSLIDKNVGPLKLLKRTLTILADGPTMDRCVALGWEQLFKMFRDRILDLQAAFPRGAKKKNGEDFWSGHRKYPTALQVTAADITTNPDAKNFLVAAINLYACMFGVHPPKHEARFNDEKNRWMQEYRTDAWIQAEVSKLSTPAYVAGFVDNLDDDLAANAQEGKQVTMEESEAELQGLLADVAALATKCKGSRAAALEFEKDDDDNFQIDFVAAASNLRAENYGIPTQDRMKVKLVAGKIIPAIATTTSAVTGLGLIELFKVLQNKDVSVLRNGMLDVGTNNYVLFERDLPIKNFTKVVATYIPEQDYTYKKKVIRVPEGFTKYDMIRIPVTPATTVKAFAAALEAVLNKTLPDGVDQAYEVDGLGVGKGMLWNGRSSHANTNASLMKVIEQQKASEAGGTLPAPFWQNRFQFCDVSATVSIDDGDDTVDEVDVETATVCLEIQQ
Put plainly: Leishmania donovani Ubiquitin Activating Enzyme (LdE1). The format is functional. As to conditions: 30 µM.

The target of assay [3] is AMP-activated protein kinase, AMPK (Homo sapiens) (UniProt P54646+O43741+P54619+Q9UGJ0+Q9Y478+Q13131+Q9UGI9). Put plainly: AMP-dependent Kinase enzyme assay. An in vitro enzyme assay that detects ADP turnover that is directly proportional to AMPK activity. This uses naive AMPK that is activated during the assay with MK-8722. The format is functional. As to conditions: 30 µM.

For assay [4], the target named is Sialic acid-binding Ig-like lectin 9 (Homo sapiens) (UniProt Q9Y336). Put plainly: Hs-Siglec9 ALPHAscreen SOP 20170721. As to conditions: 10 µM. Background: Bead proximity is the source of the signal in Alpha formats.
Chain of Sialic acid-binding Ig-like lectin 9 (Homo sapiens) (Q9Y336 whole entry): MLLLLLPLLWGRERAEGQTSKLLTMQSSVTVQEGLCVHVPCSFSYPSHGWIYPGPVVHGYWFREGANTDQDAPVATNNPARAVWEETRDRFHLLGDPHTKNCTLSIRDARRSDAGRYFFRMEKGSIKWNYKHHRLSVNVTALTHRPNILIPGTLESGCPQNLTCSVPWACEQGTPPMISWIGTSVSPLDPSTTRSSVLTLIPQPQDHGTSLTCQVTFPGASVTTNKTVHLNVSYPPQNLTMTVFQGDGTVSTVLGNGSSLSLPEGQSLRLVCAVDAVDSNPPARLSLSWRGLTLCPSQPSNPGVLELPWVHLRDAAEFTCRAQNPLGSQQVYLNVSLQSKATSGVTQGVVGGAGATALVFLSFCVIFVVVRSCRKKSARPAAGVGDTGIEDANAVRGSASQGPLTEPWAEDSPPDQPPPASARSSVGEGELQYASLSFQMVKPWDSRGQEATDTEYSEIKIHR
The subject of the next assay is Trypanosoma cruzi. Put plainly: Trypanosoma cruzi phosphomannomutase and mannose-1-phosphate guanylyltransferase assay. The format is functional. As to conditions: 10 µM.
The target of assay [5] is T2, Arginase-2, mitochondrial (Homo sapiens) (UniProt P78540).
T2 sequence (whole entry): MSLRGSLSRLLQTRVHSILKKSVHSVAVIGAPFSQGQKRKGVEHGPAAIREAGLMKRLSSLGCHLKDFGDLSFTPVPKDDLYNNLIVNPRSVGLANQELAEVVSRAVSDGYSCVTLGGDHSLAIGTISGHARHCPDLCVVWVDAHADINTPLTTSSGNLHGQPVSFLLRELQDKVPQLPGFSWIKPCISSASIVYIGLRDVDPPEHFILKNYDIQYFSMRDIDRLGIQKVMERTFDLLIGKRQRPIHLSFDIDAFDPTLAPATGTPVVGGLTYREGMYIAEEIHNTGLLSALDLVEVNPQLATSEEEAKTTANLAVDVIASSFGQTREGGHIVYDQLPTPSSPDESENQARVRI
Put plainly: in vitro enzyme assay to detect the production of urea directly proportional to the activity of Arginase II. Further: in the data most compounds retested in dose-response had high values. Format: functional. As to conditions: 33.3 µM.

Assay [6] concerns the target T3, Proteasome subunit beta (Trypanosoma cruzi) (UniProt O96673).
T3 sequence (whole entry): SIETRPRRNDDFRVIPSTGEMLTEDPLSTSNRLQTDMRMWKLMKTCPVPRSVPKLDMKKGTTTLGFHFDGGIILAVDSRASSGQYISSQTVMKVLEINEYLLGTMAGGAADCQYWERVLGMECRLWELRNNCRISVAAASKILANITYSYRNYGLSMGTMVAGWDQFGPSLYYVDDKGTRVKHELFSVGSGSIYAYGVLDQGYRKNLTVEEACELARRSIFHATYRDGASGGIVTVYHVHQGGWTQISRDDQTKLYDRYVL
Put plainly: Trypanosoma cruzi proteasome chymotrypsin-like activity (TcProtChymo) assay. Further: in the data most compounds retested in dose-response had high values. The format is functional. Particulars: 9.37 µM.

The species entered for the next assay is Homo sapiens. Put plainly: To identify inhibition of the IFN signalling (Jak-Stat) pathway via expression of an eGFP reporter gene under the control of an IFN-stimulated response element (ISRE) containing MxA promoter. Format: functional. As to conditions: 30 µM. (In a reporter assay the amount or activity of a reporter protein is the signal.)
Assay [7] deals with T4, Tyrosyl-tRNA synthetase, putative (Trypanosoma cruzi (strain CL Brener)) (UniProt Q4DSP6).
T4 sequence (whole entry): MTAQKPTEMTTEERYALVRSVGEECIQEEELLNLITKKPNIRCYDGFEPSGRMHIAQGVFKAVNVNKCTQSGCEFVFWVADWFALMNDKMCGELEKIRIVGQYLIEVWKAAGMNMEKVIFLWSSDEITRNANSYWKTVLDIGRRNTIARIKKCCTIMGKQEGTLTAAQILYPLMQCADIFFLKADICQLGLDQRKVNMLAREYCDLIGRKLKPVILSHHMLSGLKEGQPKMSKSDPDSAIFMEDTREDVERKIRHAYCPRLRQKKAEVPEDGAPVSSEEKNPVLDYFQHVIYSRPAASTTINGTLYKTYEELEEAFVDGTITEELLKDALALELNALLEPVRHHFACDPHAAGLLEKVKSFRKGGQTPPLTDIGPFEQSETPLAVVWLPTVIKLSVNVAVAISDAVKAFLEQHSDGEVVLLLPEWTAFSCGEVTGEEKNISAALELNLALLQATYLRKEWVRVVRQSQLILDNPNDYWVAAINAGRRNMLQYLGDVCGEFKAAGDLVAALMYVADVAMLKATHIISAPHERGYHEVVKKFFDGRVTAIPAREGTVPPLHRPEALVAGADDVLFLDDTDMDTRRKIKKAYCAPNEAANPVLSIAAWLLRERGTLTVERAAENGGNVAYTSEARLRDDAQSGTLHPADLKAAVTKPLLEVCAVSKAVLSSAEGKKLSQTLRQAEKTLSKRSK
Put plainly: Trypanosoma cruzi tyrosyl tRNA synthetase (TcYRS) _High Tyrosine SOP. Further: in the data most compounds retested in dose-response had high values. The format is functional. As to conditions: 30 µM.

In assay [8] the target is T4, Tyrosyl-tRNA synthetase, putative (Trypanosoma cruzi (strain CL Brener)). Put plainly: Trypanosoma cruzi tyrosyl tRNA synthetase (TcYRS) SOP. Format: functional. As to conditions: 30 µM.
Assay [9] addresses Chromo domain-containing protein 1 (Saccharomyces cerevisiae (strain ATCC 204508 / S288c) (Baker's yeast)) (UniProt P32657). Put plainly: ScCHD-1 Enzyme Inhibition Assay. Further: in the data most compounds retested in dose-response had high values. The format is functional. As to conditions: 30 µM.

Chain of Chromo domain-containing protein 1 (Saccharomyces cerevisiae (strain ATCC 204508 / S288c) (Baker's yeast)) (P32657 whole entry, the tested form may be a part): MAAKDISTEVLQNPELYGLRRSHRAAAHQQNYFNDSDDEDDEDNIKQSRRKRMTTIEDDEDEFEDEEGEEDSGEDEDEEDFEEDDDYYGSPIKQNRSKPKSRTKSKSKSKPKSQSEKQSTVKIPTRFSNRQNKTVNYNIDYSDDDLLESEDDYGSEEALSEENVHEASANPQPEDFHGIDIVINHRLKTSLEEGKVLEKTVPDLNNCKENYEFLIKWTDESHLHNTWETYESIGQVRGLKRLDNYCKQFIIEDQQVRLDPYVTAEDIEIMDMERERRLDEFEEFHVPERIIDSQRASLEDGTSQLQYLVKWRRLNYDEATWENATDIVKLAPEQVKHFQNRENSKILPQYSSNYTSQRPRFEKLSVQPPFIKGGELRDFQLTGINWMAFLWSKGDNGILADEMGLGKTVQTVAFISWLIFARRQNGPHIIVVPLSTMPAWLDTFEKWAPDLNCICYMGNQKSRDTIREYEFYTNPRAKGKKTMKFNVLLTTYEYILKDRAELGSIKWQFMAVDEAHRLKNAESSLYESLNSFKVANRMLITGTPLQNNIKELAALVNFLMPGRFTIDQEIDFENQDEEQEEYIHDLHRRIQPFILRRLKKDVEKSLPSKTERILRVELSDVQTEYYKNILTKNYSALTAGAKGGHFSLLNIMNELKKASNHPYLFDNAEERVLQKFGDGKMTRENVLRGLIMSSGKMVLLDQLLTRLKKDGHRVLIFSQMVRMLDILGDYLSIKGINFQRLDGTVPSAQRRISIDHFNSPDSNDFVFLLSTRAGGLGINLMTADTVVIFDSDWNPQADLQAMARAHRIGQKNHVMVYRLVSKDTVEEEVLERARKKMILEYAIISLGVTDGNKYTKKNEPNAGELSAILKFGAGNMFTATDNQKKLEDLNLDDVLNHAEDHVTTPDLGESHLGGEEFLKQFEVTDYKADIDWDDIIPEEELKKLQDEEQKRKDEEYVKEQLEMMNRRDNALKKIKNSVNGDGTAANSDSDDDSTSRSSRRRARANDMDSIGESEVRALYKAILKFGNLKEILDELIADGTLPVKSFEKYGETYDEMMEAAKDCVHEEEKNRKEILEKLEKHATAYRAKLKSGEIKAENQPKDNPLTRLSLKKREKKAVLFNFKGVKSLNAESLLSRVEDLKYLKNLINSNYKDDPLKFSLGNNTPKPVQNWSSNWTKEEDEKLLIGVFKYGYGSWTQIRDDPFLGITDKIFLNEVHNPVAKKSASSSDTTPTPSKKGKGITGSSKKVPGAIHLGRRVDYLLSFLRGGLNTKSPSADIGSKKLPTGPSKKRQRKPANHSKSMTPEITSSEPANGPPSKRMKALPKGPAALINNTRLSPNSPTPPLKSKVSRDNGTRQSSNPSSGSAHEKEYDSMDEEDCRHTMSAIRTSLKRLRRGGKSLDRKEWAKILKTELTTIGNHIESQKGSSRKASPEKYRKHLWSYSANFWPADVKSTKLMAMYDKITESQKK
Chain of Protein translocase subunit SecA (Escherichia coli (strain K12)) (P10408 whole entry): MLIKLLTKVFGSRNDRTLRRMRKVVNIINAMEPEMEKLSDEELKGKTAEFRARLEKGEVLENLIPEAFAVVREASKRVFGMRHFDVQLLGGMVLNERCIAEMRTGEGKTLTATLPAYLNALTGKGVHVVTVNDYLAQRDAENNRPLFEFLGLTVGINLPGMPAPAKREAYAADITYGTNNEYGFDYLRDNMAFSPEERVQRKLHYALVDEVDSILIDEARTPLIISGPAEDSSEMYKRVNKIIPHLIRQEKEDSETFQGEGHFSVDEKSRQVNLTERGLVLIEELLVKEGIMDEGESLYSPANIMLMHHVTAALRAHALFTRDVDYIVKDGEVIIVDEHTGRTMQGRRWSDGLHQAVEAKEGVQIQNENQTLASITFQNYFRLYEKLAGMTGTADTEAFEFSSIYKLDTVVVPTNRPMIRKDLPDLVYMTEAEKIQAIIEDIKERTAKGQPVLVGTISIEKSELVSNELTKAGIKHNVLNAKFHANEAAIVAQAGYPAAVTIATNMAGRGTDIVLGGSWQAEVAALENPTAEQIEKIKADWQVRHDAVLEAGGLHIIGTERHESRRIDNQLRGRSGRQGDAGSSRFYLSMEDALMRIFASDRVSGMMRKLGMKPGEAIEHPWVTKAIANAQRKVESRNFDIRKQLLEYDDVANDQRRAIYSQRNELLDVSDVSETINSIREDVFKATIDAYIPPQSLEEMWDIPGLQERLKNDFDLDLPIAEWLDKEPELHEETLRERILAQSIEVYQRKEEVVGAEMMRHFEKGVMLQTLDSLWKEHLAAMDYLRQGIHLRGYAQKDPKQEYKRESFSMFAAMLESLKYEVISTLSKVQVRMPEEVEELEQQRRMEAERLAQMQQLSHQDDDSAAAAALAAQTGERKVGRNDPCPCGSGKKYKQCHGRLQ

Turning to `COc1ccc(-n2ccc(C(=O)NCCN3CCCCC3C)n2)cc1` (stereo unspecified), the Percent Effect in assay [1] was -5.51%; in [2] it was -8.11%; in [3], -13.2%; in [4], 18.1%; in the assay on Trypanosoma cruzi, 4.62%; in assay [5], -6.01%. Moreover, the Percent Effect in assay [6] was 1.62%; in the assay filed under Homo sapiens it was -11.9%; in assay [7] it was 1.48%; in assay [8] it was 16.1%; in assay [9], -12.9%.

`O=C(c1ccc2c(c1)CCCC2)N1CCOCC1c1ncon1` (stereo unspecified): the Percent Effect in assay [1] was -2.2%; in assay [2] it was 5.41%; in [3], -9.67%; in [4], 7.55%; in the assay with Trypanosoma cruzi, 2.17%; in assay [5], -5.61%. The Percent Effect was 9.37% in assay [6]; 5.93% in the assay filed under Homo sapiens; 3.45% in [7]; 13.6% in assay [8]; -8.29% in assay [9].

Regarding `O=c1c2sccc2nc2n1CCN(Cc1cccs1)CC2`, the Percent Effect in [1] was -2.34%; in [2], 12.2%; in [3] it was 10.7%; in assay [4] it was 1.3%; in the assay with Trypanosoma cruzi, -0.395%; in assay [5], -1.16%. Also, the Percent Effect in assay [6] is 10.9%; in the assay listed under Homo sapiens, 12.6%; in assay [7] it was 0%; in assay [8], 11.7%; in [9], -12%.

As to `CS(=O)(=O)N1CCCCCC1C1CCN(c2ncccc2C#N)CC1` (stereo unspecified), the Percent Effect was -0.308% in assay [1]; -5.26% in [2]; 9.82% in assay [3]; 3.04% in assay [4]; 6.58% with Trypanosoma cruzi; 0% in assay [5]. In addition, the Percent Effect in assay [6] was -0.668%; in the assay listed under Homo sapiens it was -7.75%; in assay [7], 0.49%; in [8], 0%; in assay [9], 2.11%.

As for `c1cc(CNCC2CNc3ccnn3C2)cc(N2CCCCC2)n1` (stereo unspecified), the Percent Effect in assay [1] was -3.28%; in [2] it was 19%; in [3], -11.8%; in [4], -8.9%; in the assay on Trypanosoma cruzi it was 13%; in assay [5] it was -2.8%. The Percent Effect was 27.1% in assay [6]; 1.88% in the assay filed under Homo sapiens; 13.5% in assay [7]; 22.8% in assay [8]; -27.6% in [9].

As for `O=C(CCc1ccccc1)C1CCCN(C(=O)c2ncc(F)cc2F)C1` (stereo unspecified), the Percent Effect in assay [1] was -4.95%; in assay [2], 5.48%; in assay [3], 0.372%; in [4], -8.02%; in the assay on Trypanosoma cruzi it was -1.18%; in [5] it was 2.73%. Further, the Percent Effect in [6] is 9.94%; in the assay filed under Homo sapiens it was 2.79%; in assay [7], 5.38%; in [8], 10%; in [9], -1.5%.

Consider `O=C(NCc1cccc2cccnc12)N1CCC(n2cncn2)CC1`, for which the Percent Effect in assay [1] is -2.83%; in assay [2], 6.33%; in [3], 9.77%; in assay [4], 5.48%; with Trypanosoma cruzi, -5.03%; in assay [5] it was 2.37%. The Percent Effect was -0.515% in assay [6]; 12.1% in the assay filed under Homo sapiens; 9.38% in assay [7]; 7.59% in [8]; -4.9% in assay [9].

With `Cc1ncsc1C(=O)N1CCCC(c2noc(C(C)C)n2)C1` (stereo unspecified), the Percent Effect in [1] is -4.54%; in assay [2], 15.3%; in assay [3], -8.18%; in assay [4] it was 26.1%; in the assay with Trypanosoma cruzi, 2.43%; in assay [5], 33.5%. The Percent Effect was 15.3% in assay [6]; 7.22% in the assay filed under Homo sapiens; 6.32% in assay [7]; 15.4% in assay [8]; -10.2% in assay [9].

Consider `O=C(c1ccc2c(c1)OCO2)N1CCCC(n2cccn2)C1` (stereo unspecified), for which the Percent Effect in assay [1] is -1.59%; in assay [2], 10.8%; in [3], -7.46%; in assay [4] it was -3.52%; with Trypanosoma cruzi, 7.64%; in [5] it was -4.01%. Moreover, the Percent Effect is 3.24% in assay [6]; 27.9% in the assay filed under Homo sapiens; 8.37% in assay [7]; 11.1% in assay [8]; -7.12% in [9].

Regarding `CC(C)=CCN1CCOC(Cn2nc(C)cc2C)C1` (stereo unspecified), the Percent Effect is 2.83% in assay [1]; 18.4% in assay [2]; 3.22% in assay [3]; -4.58% in [4]; -8.27% with Trypanosoma cruzi; -1.92% in assay [5]. Also, the Percent Effect is 16.7% in [6]; 8.7% in the assay listed under Homo sapiens; 3.43% in [7]; 17.1% in assay [8]; -11.3% in [9].

In the case of `c1ccc(-c2cnc(CN3CCCC3Cn3cncn3)o2)cc1` (stereo unspecified), the Percent Effect was -2.46% in assay [1]; 5.06% in assay [2]; -0.0232% in assay [3]; -1.55% in assay [4]; -2.93% in the assay on Trypanosoma cruzi; 2.66% in assay [5]. Further, the Percent Effect was -0.737% in assay [6]; 10.6% in the assay listed under Homo sapiens; 7.39% in [7]; 13.9% in assay [8]; -8.4% in assay [9].
